The text below walks through data of PubChem BioAssay.

Structures are written as SMILES. Values without a mark were called inactive. The rule behind the calls is not given here.

As usually defined, the inhibition is the percentage by which the read-out fell short of the control.

In the experiment the target is Pantothenate synthetase (Mycobacterium tuberculosis (strain ATCC 25618 / H37Rv)) (UniProt P9WIL5). Put plainly: Recombinant Mtb pantothenate synthetase (PanC) inhibitors, coupled enzyme, confirmatory (AID 375).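 Note: 0% = full reaction with vehicle and 100% = no enzyme background.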 As to conditions: coupled enzyme assay; at 10 µM, stronger effect = higher value.
Sequence of Pantothenate synthetase (Mycobacterium tuberculosis (strain ATCC 25618 / H37Rv)) (P9WIL5 whole entry, looked up): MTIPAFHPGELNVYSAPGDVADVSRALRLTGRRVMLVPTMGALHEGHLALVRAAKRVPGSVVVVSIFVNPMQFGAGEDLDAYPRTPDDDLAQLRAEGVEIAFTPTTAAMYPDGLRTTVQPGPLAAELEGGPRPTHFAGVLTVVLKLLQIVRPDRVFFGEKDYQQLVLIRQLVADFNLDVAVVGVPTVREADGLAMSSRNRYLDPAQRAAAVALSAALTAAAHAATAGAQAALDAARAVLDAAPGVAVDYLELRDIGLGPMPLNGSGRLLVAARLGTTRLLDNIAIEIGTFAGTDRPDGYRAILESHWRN
Consider `COc1ccc(C(C)N2CC34C=CC(O3)C(C(=O)OCC(C)C)C4C2=O)cc1` (configuration not stated), for which the inhibition is 9%.
`CCc1nnc(NC(=O)C2Cc3ccccc3CN2S(=O)(=O)c2cccs2)s1` (configuration not stated): the inhibition is 1%.
With `CC[C@H]1CN2CCc3cc(OC)c(OC)cc3[C@@H]2C[C@@H]1C[C@H]1NCCc2cc(OC)c(OC)cc21`, the inhibition was 0%.
`COc1cccc(C2CC(c3ccc(F)cc3)Nc3nc(N)nn32)c1` (configuration not stated): the inhibition was 0%.
For the molecule `CS(=O)(=O)C1=C(O)C(=O)N(c2ccccc2)C1c1ccccc1` (configuration not stated), the inhibition is 5%.
In the case of `CC1(C)Cc2noc(N)c2C(C)(C)N1O`, the inhibition was 0%.
Consider `O=C(NCC(F)(F)F)N1CCOCC1`, for which the inhibition was 0%.
Turning to `CCCOc1ccc(S(=O)(=O)NCCCN2CCOCC2)c2ccccc12`, the inhibition is 0%.
On to `O=C(Nc1ccccc1-c1ccccc1)NC1CCN(C(=O)N2CCOCC2)CC1`, for which the inhibition was 0%.
For `Cc1cc(NS(=O)(=O)c2ccc(N)cc2)no1`, the inhibition is 1%.
The result for `Cn1nc(-c2ccc(N3CCCCC3)c(NC(=O)c3ccco3)c2)c2ccccc2c1=O` reads 0%.
For the molecule `CCOc1ccccc1N1CCN(c2nc(N)c(C#N)c(CC#N)c2C#N)CC1`, the inhibition is 0%.
As to `c1ccc(CCc2nc(-c3cccnc3)no2)cc1`, the inhibition is 0%.
As for `Cc1ccc2nc3c(cc(C(=O)NCC4CCCO4)n3C)c(=O)n2c1` (configuration not stated), the inhibition was 0%.
Turning to `O=C1CCCc2nc(N3CCCCC3)sc21`, the inhibition is 5%.
Next, `CCCCc1cc(=O)oc2cc(OCC(=O)N(CC)CC)c(Cl)cc12`: 0%; `Cc1c(C(=O)NCc2ccccn2)sc2nc(-c3ccc(F)cc3)cn12`: 0%.
